# Measurements: PubChem BioAssay (EPA / NIEHS)
# Active and inactive are the calls of the source. The calls were made as follows: active = hit-call score of the fitted dose curve at least 0.9, where 1 is the maximum; inactive = score below 0.9.
# Molecular target: Nuclear respiratory factor 1 (Homo sapiens) (UniProt Q16656)
# Assay: ATG_NRF1_CIS: Attagene CIS-FACTORIAL HepG2 Assay for human Nuclear Respiratory Factor 1 (NRF1) Orphan Gene (AID 2282987)
# Conditions: HepG2 NRF1 cis-element reporter, Attagene multiplex; actives raise or lower the signal
# Method: ATG_CIS is a cell-based, multiplexed-readout assay that uses HepG2, a human liver cell line, with measurements taken at 24 hours after chemical dosing in a 24-well plate.ATG_NRF1_CIS is one of 52 assay component(s) measured or calculated from the ATG_CIS assay. It is designed to make measurements of mRNA induction, a form of inducible reporter, as detected with fluorescence intensity signals by Reverse transcription polymerase chain reaction (RT-PCR) and Capillary electrophoresis technology.Data from the assay component ATG_NRF1_CIS was analyzed into 1 assay endpoint. This assay endpoint, ATG_NRF1_CIS, was analyzed with bidirectional fitting relative to DMSO as the negative control and baseline of activity. Using a type of inducible reporter, measures of mRNA for gain or loss-of-signal activity can be used to understand the reporter gene at the transcription factor-level as they relate to the gene NRF1. Furthermore, this assay endpoint can be referred to as a primary readout, because this assay has produced multiple assay endpoints where this one serves a reporter gene function. To generalize the intended target to other relatable targets, this assay endpoint is annotated to the dna binding intended target family, where the subfamily is nuclear respiratory factors.
# Human liver HepG2 cells are transiently transfected with multiple reporter transcription units (MRTUs) in 6-well plates using FuGene 6 reagent (Roche; 3 ml FuGene/1 mg DNA). The MRTU constructs are regulated by a cis-regulating element (promoter). […] A major difference between the CIS and TRANS system is that in CIS activities of endogenous TFs are measured, whereas the TRANS assay evaluates changes in activities of exogenous, chimeric NR-Gal4 proteins. […] At the end of 24 hour incubation, total RNA was isolated using TriZol reagent (Invitrogen). The isolated RNA is then reverse-transcribed using oligo(dT) primer and Mo-MLV reverse transcriptase (Invitrogen) with DNAse I (Ambion) treatment for 30 min. The one-tenth of the produced cDNA was amplified by PCR using Taq DNA polymerase (Invitrogen) and two reporter sequence-specific primers. The PCR products were fluorescently labeled by primer extension with 6-arboxyfluorescein (6-FAM) 5'-labeled reporter sequence-specific primer (2 min at 95 C, 20 s at 68 C and 10 min at 72 C) and these products were digested with 5U of HpaI (New England Biolabs) for 2h at 37 C. The fragments were purified using Qiaquick PCR columns (Qiagen), analyzed on an ABI 3130xL genetic analyzer (Applied Biosystems) with peak positions identified by using a set of X-rhodamine (ROX)-labeled MapMarker1000 molecular weight standards (BioVentures). The raw capillary electrophoresis data was processed using Attagraph software (Attagene).
# Sequence of Nuclear respiratory factor 1 (Homo sapiens) (Q16656 whole entry, looked up): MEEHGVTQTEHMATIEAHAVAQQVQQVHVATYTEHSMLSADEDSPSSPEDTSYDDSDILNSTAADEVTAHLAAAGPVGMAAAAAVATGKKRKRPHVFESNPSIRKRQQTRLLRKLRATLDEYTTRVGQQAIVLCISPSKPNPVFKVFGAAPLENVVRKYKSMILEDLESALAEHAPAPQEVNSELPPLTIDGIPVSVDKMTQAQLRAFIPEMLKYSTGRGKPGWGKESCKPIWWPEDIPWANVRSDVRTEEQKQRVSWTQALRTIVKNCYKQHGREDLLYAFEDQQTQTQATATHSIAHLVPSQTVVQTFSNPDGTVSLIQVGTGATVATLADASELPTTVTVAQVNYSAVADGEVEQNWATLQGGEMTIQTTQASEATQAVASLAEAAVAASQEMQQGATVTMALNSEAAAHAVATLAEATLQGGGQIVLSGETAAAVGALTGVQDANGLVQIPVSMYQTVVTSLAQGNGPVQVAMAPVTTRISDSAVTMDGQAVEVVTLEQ
SMILES,outcome,AC50
CC(C)(C)c1ccc(N)cc1,inactive,–
CCc1c(C(=O)O)c(=O)cnn1-c1ccc(Cl)cc1,inactive,–
C=C(C)C(=O)OCC(C)C,inactive,–
CC(C)CC(O)Cc1ccccc1 (stereo not given),inactive,–
O=c1c2ccccc2oc2ccccc12,inactive,–
COc1c2ccoc2cc2oc(=O)ccc12,inactive,–
O=C(c1ccc(O)cc1)c1ccc(O)cc1O,inactive,–
Cc1ccc([N+](=O)[O-])cc1S(=O)(=O)O,inactive,–
C1=Cc2ccccc2C1,inactive,–
O=C1c2ccccc2C(=O)C1c1nc2ccccc2c(Br)c1O,inactive,–
CC(C)(C)C(=O)CCc1ccc(Cl)cc1,inactive,–
CCCCCCCCCCCCCCCC(=O)OCC,inactive,–
C=CCCCCCCCCC(=O)OCCCC,inactive,–
C=CC(=O)OCCC(=O)O,inactive,–
Cc1oncc1C(=O)Nc1ccc(C(F)(F)F)cc1,inactive,–
COCC(C)N (stereo not given),inactive,–
NC(=O)C1CO1 (stereo not given),inactive,–
COc1ccc(NC(C)=O)cc1N,inactive,–
NC(=O)N=NC(N)=O,inactive,–
O=C1C=CC(=O)O1,inactive,–

SMILES,outcome,AC50
CC(C)(C)c1n[nH]c(=O)n(N)c1=O,inactive,–
CC(=O)C=CC1C(C)=CCC(C)C1(C)C (stereo not given),inactive,–
CCCC(=O)OCc1ccccc1,inactive,–
CCCCCCOc1cc(C)c(O)c(C)c1C,inactive,–
OC1OCCOC1O (stereo not given),inactive,–
CCCCNc1ccc(NCCCC)c2c1C(=O)c1ccccc1C2=O,inactive,–
O=C1CCCN1CCO,inactive,–
CO[Si](OC)(OC)c1ccccc1,inactive,–
CCCCCCCCCCCSCC(=O)O,–,77.7 µM (active)
CCCCCCCCCCCCCOP(=O)(O)O,inactive,–
CCCCCCCCO[C@@H]1O[C@H](CO)[C@@H](O)[C@H](O)[C@H]1O,inactive,–
Cc1ccc(N/N=c2\c(=O)cc/c(=N/Nc3ccc(S(=O)(=O)O)cc3)c2=O)c(C)c1,inactive,–
O=C(Cl)c1cc(C(=O)Cl)cc(C(=O)Cl)c1,inactive,–
CC=CCO,inactive,–
C=C(C)[C@H]1CC=C(C)CC1,inactive,–
c1cc(N(CC2CO2)CC2CO2)ccc1OCC1CO1 (stereo not given),inactive,–
C=C(C)C(=O)OCCO,inactive,–
c1ccc(CCCc2ccncc2)cc1,inactive,–
O=C(O)CCCCCCCCCC(=O)O,inactive,–
O=C(/C=C/C=C/c1ccc2c(c1)OCO2)N1CCCCC1,inactive,–
